Assay results taken from PubChem BioAssay (NCI).
Compounds without any hit were thinned out: in the full panel of roughly 79,000, 15% have a hit. A number with no mark means an inactive call. The source made the active and inactive calls. Cut-off read from the data, not from the text of the source: active = growth inhibition above about 70%; inactive = the rest.

Tests used:
[1] = NCI Yeast Anticancer Drug Screen. Data for the wt1 strain (AID 149);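 note: 0% = growth of vehicle-treated wt1 cultures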; conditions: S. cerevisiae wt1 strain (SPY 50644) growth inhibition, stronger effect = higher value
How it was run: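 Each compound is tested on wt1 yeast and the loss of growth versus vehicle gives the inhibition value.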

[2] = NCI Yeast Anticancer Drug Screen. Data for the rad50EPP+ strain (AID 151);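 note: 0% = growth of vehicle-treated control cultures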; conditions: S. cerevisiae rad50 mutant strain, stronger effect = higher value
How it was run: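 Measured: growth inhibition of rad50EPP+ yeast. Reference: vehicle-treated controls. Screen uses strains with defined genetic alterations in DNA damage repair or cell cycle control.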

[3] = NCI Yeast Anticancer Drug Screen. Data for the mgt1 strain (AID 153); conditions: S. cerevisiae mgt1 mutant growth inhibition, stronger effect = higher value
How it was run: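 Compounds were applied to mgt1 mutant yeast, and growth was then compared against vehicle-treated control cultures to give percent inhibition.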

[4] = NCI Yeast Anticancer Drug Screen. Data for the rad50 strain (AID 155);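 note: 0% = growth of vehicle-only cultures of the same strain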; conditions: S. cerevisiae rad50 strain growth inhibition, stronger effect = higher value
How it was run: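 Vehicle-treated cultures provide the reference for the growth inhibition reported for compound-exposed, repair-deficient yeast.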

[5] = NCI Yeast Anticancer Drug Screen. Data for the mec2-1 strain (AID 157); conditions: S. cerevisiae mec2-1 strain, stronger effect = higher value
How it was run: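 Compounds were applied to mec2-1 yeast cells. Their growth was then compared with that of vehicle-treated cultures to give growth inhibition.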

[6] = NCI Yeast Anticancer Drug Screen. Data for the rad14 strain (AID 159);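 note: 0% = growth of vehicle-treated control cultures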; conditions: S. cerevisiae rad14 strain growth inhibition, stronger effect = higher value
How it was run: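 Inhibition of growth is reported for a repair-deficient yeast mutant following compound treatment, calculated relative to cultures that received vehicle.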

[7] = NCI Yeast Anticancer Drug Screen. Data for the sgs1 mgt1 strain (AID 161);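 note: 0% = growth of cultures given vehicle only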; conditions: S. cerevisiae sgs1 mgt1 strain, stronger effect = higher value
How it was run: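 Compounds are added to genetically altered yeast, and growth is compared with cultures given vehicle alone to give percent inhibition.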

[8] = NCI Yeast Anticancer Drug Screen. Data for the CLN2oe strain (AID 163);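 note: 0% = growth of vehicle-only control cultures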; conditions: S. cerevisiae CLN2oe strain, stronger effect = higher value
How it was run: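 Cells of an engineered yeast line with disturbed cell-cycle regulation are treated with compound. Inhibition of growth is then calculated relative to the vehicle-treated reference.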

[9] = NCI Yeast Anticancer Drug Screen. Data for the cln2 rad14 strain (AID 165);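 note: 0% = growth equal to vehicle treated cultures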; conditions: S. cerevisiae cln2 rad14 strain, stronger effect = higher value
How it was run: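 Strain: cln2 rad14 yeast, altered in cell cycle control and DNA damage repair. Read-out: growth inhibition vs vehicle.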

[10] = NCI Yeast Anticancer Drug Screen. Data for the bub3 strain (AID 167); conditions: S. cerevisiae bub3 mutant strain, stronger effect = higher value
How it was run: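 Mutant yeast screening strain plus compound; vehicle-treated cultures serve as the 0% inhibition reference.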

[11] = NCI Yeast Anticancer Drug Screen. Data for the mlh1 strain (AID 171);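 note: 0% = growth of vehicle-treated control cultures of the same strain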; conditions: S. cerevisiae mlh1 strain growth inhibition, stronger effect = higher value
How it was run: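 Test agents were incubated with yeast bearing a defined DNA damage repair or cell cycle control alteration; values are growth inhibition normalised to vehicle-treated cultures.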

[12] = NCI Yeast Anticancer Drug Screen. Data for the mlh1 rad18 strain (AID 175); conditions: S. cerevisiae mlh1 rad18 strain growth inhibition, stronger effect = higher value
How it was run: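 A repair-deficient yeast strain is exposed to test compound, and growth is scored relative to vehicle-treated controls.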

[13] = NCI Yeast Anticancer Drug Screen. Data for the rad18 strain (AID 177); conditions: S. cerevisiae rad18 mutant growth inhibition, stronger effect = higher value
How it was run: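 DNA-repair-defective yeast; compound treatment; growth inhibition scored against vehicle.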

[14] = NCI Yeast Anticancer Drug Screen. Data for the rad52 strain (AID 147);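 note: 0% = growth of vehicle-treated control cultures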; conditions: S. cerevisiae rad52 mutant growth inhibition, stronger effect = higher value
How it was run: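 Growth of repair-deficient yeast cells was compared between compound-treated and vehicle-treated cultures to give percent inhibition.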

[15] = NCI Yeast Anticancer Drug Screen. Data for the wt2 strain (AID 169); conditions: S. cerevisiae wt2 strain growth inhibition, stronger effect = higher value
How it was run: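 Growth of compound-treated yeast is measured and expressed as inhibition relative to vehicle-only controls.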

[16] = NCI Yeast Anticancer Drug Screen. Data for the sgs1 strain (AID 173);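 note: 0% = growth of vehicle-only control cultures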; conditions: S. cerevisiae sgs1 mutant, stronger effect = higher value
How it was run: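 Strain with an altered DNA repair or cell cycle pathway exposed to compound. Growth then measured. Value = inhibition versus vehicle control.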

[17] = at 5.0 µM (retest, dose inferred, filed as 0.5)
[18] = at 50.0 µM (retest, dose inferred, filed as 5.0)

SMILES: CCN(CCCl)c1cc(CN(C)C)cc(NC(=O)c2ccc(C(=O)Nc3cc(CN(C)C)cc(N(CC)CCCl)c3)cc2)c1
- growth inhibition ([1]; at 1.2 µM): 9%
- growth inhibition ([1]; at 3.7 µM): 20%
- growth inhibition ([1]; at 11.0 µM): 9%
- growth inhibition ([1]; at 33.0 µM): 8%
- growth inhibition ([1]; at 100.0 µM): 40%
- growth inhibition ([2]; at 1.2 µM): 17%
- growth inhibition ([2]; at 3.7 µM): 32%
- growth inhibition ([2]; at 11.0 µM): 9%
- growth inhibition ([2]; at 33.0 µM): 19%
- growth inhibition ([2]; at 100.0 µM): 35%
- growth inhibition ([3]; at 1.2 µM): 5%
- growth inhibition ([3]; at 3.7 µM): 3%
- growth inhibition ([3]; at 11.0 µM): -6%
- growth inhibition ([3]; at 33.0 µM): 10%
- growth inhibition ([3]; at 100.0 µM): 89% (active)
- growth inhibition ([4]; at 1.2 µM): 3%
- growth inhibition ([4]; at 3.7 µM): 11%
- growth inhibition [4, 17]: 36%
- growth inhibition ([4]; at 11.0 µM): 4%
- growth inhibition ([4]; at 33.0 µM): 58%
- growth inhibition [4, 18]: 93% (active)
- growth inhibition ([4]; at 50.0 µM): 73.5% (active)
- growth inhibition ([4]; at 100.0 µM): 96% (active)
- growth inhibition ([5]; at 1.2 µM): -8%
- growth inhibition ([5]; at 3.7 µM): 1%
- growth inhibition [5, 17]: 26%
- growth inhibition ([5]; at 11.0 µM): -9%
- growth inhibition ([5]; at 33.0 µM): 8%
- growth inhibition [5, 18]: 95% (active)
- growth inhibition ([5]; at 50.0 µM): 37.5%
- growth inhibition ([5]; at 100.0 µM): 90% (active)
- growth inhibition ([6]; at 1.2 µM): -11%
- growth inhibition ([6]; at 3.7 µM): -13%
- growth inhibition ([6]; at 11.0 µM): -6%
- growth inhibition ([6]; at 33.0 µM): 56%
- growth inhibition ([6]; at 100.0 µM): 96% (active)
- growth inhibition [7, 17]: 39%
- growth inhibition [7, 18]: 97% (active)
- growth inhibition ([7]; at 50.0 µM): 65.2%
- growth inhibition ([8]; at 1.2 µM): 15%
- growth inhibition ([8]; at 3.7 µM): 14%
- growth inhibition ([8]; at 11.0 µM): 17%
- growth inhibition ([8]; at 33.0 µM): 27%
- growth inhibition ([8]; at 100.0 µM): 47%
- growth inhibition [9, 17]: 6%
- growth inhibition [9, 18]: 58%
- growth inhibition ([9]; at 50.0 µM): 35%
- growth inhibition ([10]; at 1.2 µM): -30%
- growth inhibition ([10]; at 3.7 µM): -28%
- growth inhibition [10, 17]: 32%
- growth inhibition ([10]; at 11.0 µM): -14%
- growth inhibition ([10]; at 33.0 µM): -22%
- growth inhibition [10, 18]: 97% (active)
- growth inhibition ([10]; at 50.0 µM): -8.9%
- growth inhibition ([10]; at 100.0 µM): 75% (active)
- growth inhibition ([11]; at 1.2 µM): -6%
- growth inhibition ([11]; at 3.7 µM): -6%
- growth inhibition ([11]; at 11.0 µM): -9%
- growth inhibition ([11]; at 33.0 µM): 28%
- growth inhibition ([11]; at 100.0 µM): 90% (active)
- growth inhibition [12, 17]: 71% (active)
- growth inhibition [12, 18]: 98% (active)
- growth inhibition ([12]; at 50.0 µM): 91.7% (active)
- growth inhibition ([13]; at 1.2 µM): 3%
- growth inhibition ([13]; at 3.7 µM): 57%
- growth inhibition ([13]; at 11.0 µM): 85% (active)
- growth inhibition ([13]; at 33.0 µM): 90% (active)
- growth inhibition ([13]; at 100.0 µM): 97% (active)

SMILES: C[C@]12CCc3nonc3C1CC[C@@H]1C2CC[C@]2(C)C(=O)CCC12 (stereo partly specified)
- growth inhibition ([14]; at 1.2 µM): 4%
- growth inhibition ([14]; at 3.7 µM): 5%
- growth inhibition ([14]; at 11.0 µM): 22%
- growth inhibition ([14]; at 33.0 µM): 36%
- growth inhibition ([14]; at 100.0 µM): 66%
- growth inhibition ([2]; at 1.2 µM): 0%
- growth inhibition ([2]; at 3.7 µM): 1%
- growth inhibition ([2]; at 11.0 µM): 5%
- growth inhibition ([2]; at 33.0 µM): 12%
- growth inhibition ([2]; at 100.0 µM): 13%
- growth inhibition ([3]; at 1.2 µM): 8%
- growth inhibition ([3]; at 3.7 µM): 6%
- growth inhibition ([3]; at 11.0 µM): 19%
- growth inhibition ([3]; at 33.0 µM): 42%
- growth inhibition ([3]; at 100.0 µM): 59%
- growth inhibition ([4]; at 1.2 µM): 11%
- growth inhibition ([4]; at 3.7 µM): 7%
- growth inhibition [4, 17]: 51%
- growth inhibition ([4]; at 11.0 µM): 28%
- growth inhibition ([4]; at 33.0 µM): 62%
- growth inhibition [4, 18]: 68%
- growth inhibition ([4]; at 50.0 µM): 68%
- growth inhibition ([4]; at 100.0 µM): 76% (active)
- growth inhibition ([5]; at 1.2 µM): -1%
- growth inhibition ([5]; at 3.7 µM): -3%
- growth inhibition [5, 17]: 26%
- growth inhibition ([5]; at 11.0 µM): 10%
- growth inhibition ([5]; at 33.0 µM): 15%
- growth inhibition [5, 18]: 40%
- growth inhibition ([5]; at 50.0 µM): 33.2%
- growth inhibition ([5]; at 100.0 µM): 36%
- growth inhibition ([6]; at 1.2 µM): 27%
- growth inhibition ([6]; at 3.7 µM): 38%
- growth inhibition ([6]; at 11.0 µM): 38%
- growth inhibition ([6]; at 33.0 µM): 46%
- growth inhibition ([6]; at 100.0 µM): 60%
- growth inhibition [7, 17]: 46%
- growth inhibition [7, 18]: 73% (active)
- growth inhibition ([7]; at 50.0 µM): 81.5% (active)
- growth inhibition ([8]; at 1.2 µM): 17%
- growth inhibition ([8]; at 3.7 µM): 25%
- growth inhibition ([8]; at 11.0 µM): 28%
- growth inhibition ([8]; at 33.0 µM): 41%
- growth inhibition ([8]; at 100.0 µM): 51%
- growth inhibition [9, 17]: 54%
- growth inhibition [9, 18]: 57%
- growth inhibition ([9]; at 50.0 µM): 44.1%
- growth inhibition ([10]; at 1.2 µM): 1%
- growth inhibition ([10]; at 3.7 µM): 6%
- growth inhibition [10, 17]: 14%
- growth inhibition ([10]; at 11.0 µM): 19%
- growth inhibition ([10]; at 33.0 µM): 24%
- growth inhibition [10, 18]: 76% (active)
- growth inhibition ([10]; at 50.0 µM): 35.8%
- growth inhibition ([10]; at 100.0 µM): 49%
- growth inhibition ([15]; at 1.2 µM): 5%
- growth inhibition ([15]; at 3.7 µM): 6%
- growth inhibition ([15]; at 11.0 µM): 1%
- growth inhibition ([15]; at 33.0 µM): 14%
- growth inhibition ([15]; at 100.0 µM): 39%
- growth inhibition ([11]; at 1.2 µM): -4%
- growth inhibition ([11]; at 3.7 µM): -3%
- growth inhibition ([11]; at 11.0 µM): -1%
- growth inhibition ([11]; at 33.0 µM): 19%
- growth inhibition ([11]; at 100.0 µM): 50%
- growth inhibition ([16]; at 1.2 µM): 13%
- growth inhibition ([16]; at 3.7 µM): 21%
- growth inhibition ([16]; at 11.0 µM): 31%
- growth inhibition ([16]; at 33.0 µM): 50%
- growth inhibition ([16]; at 100.0 µM): 78% (active)
- growth inhibition [12, 17]: 46%
- growth inhibition [12, 18]: 68%
- growth inhibition ([12]; at 50.0 µM): 56.9%
- growth inhibition ([13]; at 1.2 µM): 14%
- growth inhibition ([13]; at 3.7 µM): 12%
- growth inhibition ([13]; at 11.0 µM): 19%
- growth inhibition ([13]; at 33.0 µM): 28%
- growth inhibition ([13]; at 100.0 µM): 62%
